58 molecules from PubChem BioAssay AID1851 (National Center for Advancing Translational Sciences (NCATS), 2009) can be followed below.

Usually AC50 stands for the concentration at which the activity in the assay is half-maximal.

Hit rate of the full screen: of about 16,000 compounds, about 5,100 (32%) were called active. About 25% were inconclusive and are not listed. Calls follow the shape of the dose curve; as a rule, active = well fitted curve in the direction sought with a large enough effect; inconclusive = small, poorly fitted or top-dose-only effect, or effect the other way; inactive = no such curve, though single readings can be large or run the other way. The list shows a part of the results.
% is scaled to controls: 0 for no effect and ±100 for the full control effect.

The experiment deals with Cytochrome P450 3A4 (Homo sapiens) (UniProt P08684). The experiment is described as follows: Cytochrome panel assay with activity outcomes. The settings on record: recombinant CYP, pro-luciferin dealkylation, luminescence, p450-cyp3a4; series mostly up to 57.1 µM.
Cytochrome P450 3A4 (Homo sapiens), sequence (P08684 whole entry, looked up): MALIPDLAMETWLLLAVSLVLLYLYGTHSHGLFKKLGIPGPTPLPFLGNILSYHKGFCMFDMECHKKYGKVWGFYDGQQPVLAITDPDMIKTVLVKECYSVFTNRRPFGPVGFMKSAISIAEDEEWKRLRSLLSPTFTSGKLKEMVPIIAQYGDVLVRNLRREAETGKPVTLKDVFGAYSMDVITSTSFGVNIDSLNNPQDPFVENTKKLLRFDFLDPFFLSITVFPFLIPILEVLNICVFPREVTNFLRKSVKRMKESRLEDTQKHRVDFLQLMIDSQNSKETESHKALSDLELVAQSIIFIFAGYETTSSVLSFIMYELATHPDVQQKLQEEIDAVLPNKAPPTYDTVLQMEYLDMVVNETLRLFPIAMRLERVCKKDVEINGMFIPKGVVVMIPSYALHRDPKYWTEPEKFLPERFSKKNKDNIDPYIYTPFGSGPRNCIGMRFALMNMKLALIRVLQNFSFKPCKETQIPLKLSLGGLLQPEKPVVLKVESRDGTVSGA
Consider `CCCCC(=O)Nc1sc2c(c1C(=O)OCC)CCC(C=O)=C2Cl`, for which the AC50 was 15.8 µM (active).
`Cc1nn(C(C)C(=O)Nc2sc3c(c2C#N)CCCC3)c(C)c1[N+](=O)[O-]` (stereo not drawn): the AC50 was 15.8 µM (active).
Still for that read-out and setting: as for `Nc1nc2ncc(CNc3ccc(C(=O)N[C@@H](CCC(=O)O)C(=O)O)cc3)nc2c(=O)[nH]1`, the entry is “inactive”.
For the molecule `CS(=O)(=O)Nc1cccc(-c2ccc3ncnc(N4CCOCC4)c3c2)c1`, the AC50 was 7.94 µM (active).
For `COc1ccc(-n2c(=O)c(-c3cn(C)c4ccccc34)nc3cncnc32)cc1`, the AC50 was 20 µM (active).
Same read-out and setting: as for `COc1ccc2[nH]cc(CCNc3cc(-c4ccccc4C)ncn3)c2c1`, the figure is 5.01 µM (active); as for `CC[N+](C)(C)c1cccc(O)c1`, “inactive”; as for `CC1CCN(C(=O)Nc2ccc3nsnc3c2)CC1`, “inactive”.
On the same count and under the same terms, to `CCC(Sc1nc(C)cc(=O)[nH]1)C(=O)Nc1nc2c(s1)CCCC2` (stereo not drawn) belongs 14.1 µM (active); to `NCCCCCC(=O)O`, “inactive”.
On the same count and under the same terms, to `COC(=O)[C@@H]1C[C@H]1[C@@H](NC(=O)c1cccnc1)c1ccccc1` belongs 10 µM (active); to `C[n+]1cn(CC(O)COCc2ccccc2)c2ccccc21` (stereo not drawn), “inactive”; to `CCOC(=O)COc1cc(OCC(=O)OCC)c2c(=O)cc(-c3ccccc3)oc2c1`, 20 µM (active).
Take `C[N+]1(C)C[C@@H](O)C[C@@H]1C(=O)[O-]`: the activity, negative = inhibition was 8.58% [at 25.6 µM] (inactive).
Take `CC(C)(C)c1c2c(c(C(C)(C)C)c3c1OCN(Cc1ccccc1)C3)OCN(Cc1ccccc1)C2`: the activity, negative = inhibition was 5.7% [at 11.4 µM] (inactive).
As for `CN(C)CCN(Cc1cccs1)c1ccccn1`, the AC50 result is “inactive”.
On the same count and under the same terms, to `CCCC[C@H](CC)CN1CN(C[C@@H](CC)CCCC)CC(C)(N)C1` belongs “inactive”; to `CCOC(=O)C(CC)(CC)C(=O)/C=C/c1ccc(Br)cc1`, “inactive”.
The same measure, in the same setting: to `CNc1csc(C)c(C)c1=O` belongs “inactive”.
Same read-out and setting: as for `COc1ccc(O[C@H]2C=C[C@@H](c3ccccc3)O[C@H]2COC(=O)CC/C(C)=N\O[C@@H](C)c2cn([C@H]3COC[C@H]3O)nn2)cc1`, the figure is 3.98 µM (active); as for `COc1ccccc1CN(Cc1cc2cc3c(cc2[nH]c1=O)OCCO3)Cc1nnnn1Cc1ccco1`, 10 µM (active).
For `COCCNc1ncnc2ccc(-c3ccccc3OC)cc12`, the AC50 is 15.8 µM (active).
In the case of `Cn1c(C(=O)N2COCC2(C)C)cc2c(=O)n3ccccc3nc21`, the AC50 result was “inactive”.
Same read-out and setting: to `CC12c3ccccc3C(c3ccccc31)C1C(=O)N(Cc3cccnc3)C(=O)C12` (stereo not drawn) belongs 1.58 µM (active).
On the same count and under the same terms, to `O=C(CCCCn1c(=O)c2ccccc2n(CC(=O)NC2CCCC2)c1=O)NC1CCCC1` belongs 5.01 µM (active); to `CN1CCC(=NNC(=O)CSCc2ccccc2)CC1`, 17.8 µM (active); to `COc1ccc(Oc2ncc3nc(C)c(=O)n(C[C@H]4CCCO4)c3n2)cc1`, 3.98 µM (active).
Same read-out and setting: as for `Cc1ccc(/C=N/n2c(-c3cccs3)n[nH]c2=S)cc1`, the figure is 11.2 µM (active); as for `N#C/C(=C\c1cccs1)C(=O)NCC1CCCO1` (stereo not drawn), “inactive”.
For `COc1cc2c(c(O)c1OC)C(=O)C(OC)CCC2` (stereo not drawn), the AC50 result was “inactive”.
Same read-out and setting: to `COc1cccc(CNC(=O)C2CCN(S(=O)(=O)N3CCCCC3)CC2)c1` belongs 22.4 µM (active).
As to `CCOc1ccccc1Oc1coc2cc(OC)ccc2c1=O`, the AC50 entry was “inactive”.
Consider `S=C(S)O[C@@H]1C[C@@H]2C[C@H]1[C@@H]1CCC[C@H]21`, for which the AC50 was 3.98 µM (active).
Same read-out and setting: to `O=C(NNC(=O)c1ccccc1O)c1ccc(Cl)cc1` belongs “inactive”; to `CCOC(=O)c1ccc(Nc2nc(-c3cccnc3)nc3ccccc23)cc1`, 11.2 µM (active).
The same measure, in the same setting: as for `O=S(=O)(c1ccccc1)N1CCC2(CC1)CN(c1ncccn1)C2`, the entry is “inactive”.
The same measure, in the same setting: to `S=c1[nH]nc(CSCc2ccccc2Cl)n1-c1ccccc1` belongs 7.94 µM (active).
Consider `CN(CCO)Cc1ncccc1O`, for which the activity, negative = inhibition was -9.73% [at 11.4 µM] (inactive).
With `COc1ccc(N2C(=O)CC(S/C(N)=N/N=C(\C)c3cccs3)C2=O)cc1` (stereo not drawn), the AC50 is 14.1 µM (active).
`O=C(O)C1CCN(c2ncccn2)CC1`: the AC50 entry was “inactive”.
The same measure, in the same setting: to `Cn1c(C(N)=O)cnc1Sc1ncc(C(F)(F)F)cc1Cl` belongs “inactive”.
In the case of `O=C(CCN1C(=O)/C(=C/c2cccc(Br)c2)SC1=S)NNC(=O)c1cccnc1`, the AC50 was 3.16 µM (active).
On the same count and under the same terms, as for `Cc1csc(NC(=O)Cc2c[nH]c3ccccc23)n1`, the figure is 35.5 µM (active).
The same measure, in the same setting: as for `COc1ccc2[nH]c(=O)c(CN(CCc3ccccc3)C(C)=O)cc2c1`, the figure is 17.8 µM (active); as for `O=C(O)Cc1ccc(O)c(O)c1`, “inactive”.
Still for that read-out and setting: to `COc1ccccc1CNc1ncncc1-c1ccccc1Cl` belongs 0.2 µM (active).
In the case of `CC(C)=CCC/C(C)=C/CO/N=C1/C[C@@H](O)[C@@H](O)[C@@H]2[C@@H]3C(=O)N(C[C@@H]4CCCO4)C(=O)[C@H]3CC[C@@H]12`, the activity, negative = inhibition was -23% [at 11.4 µM] (inactive).
Turning to `CC1(CCC(=O)OC2CCCCC2)OCCO1`, the activity, negative = inhibition is -7.62% [at 11.4 µM] (inactive).
As to `O=C(CSc1nc2ccccc2o1)N1c2ccccc2Sc2ccc(Cl)cc21`, the AC50 was 8.91 µM (active).
On the same count and under the same terms, to `COc1ccc(Nc2ncc3c(n2)CC(c2ccc(C)cc2)CC3=O)cc1` (stereo not drawn) belongs 8.91 µM (active).
Still for that read-out and setting: to `O=C(Cn1cc(C(=O)c2ccco2)c2ccccc21)NCc1ccco1` belongs 25.1 µM (active); to `O=c1c(-c2ccc(F)cc2)nc2cnc(N3CCNCC3)nc2n1Cc1ccc(F)cc1`, 7.94 µM (active).
On to `CCNc1ncc2nc(CCc3ccccc3)c(=O)n(-c3ccc(OC)cc3)c2n1`, for which the AC50 was 6.31 µM (active).
In the case of `Cn1c(-c2ccc(F)cc2)cnc1NCc1ccc(F)cc1`, the AC50 entry is “inactive”.
As to `C[C@@H]1C[C@H](C)CN(S(=O)(=O)c2cc(Cl)c(Oc3ccc([N+](=O)[O-])cc3Cl)c(Cl)c2)C1`, the activity, negative = inhibition was -9.23% [at 11.4 µM] (inactive).
Turning to `CCOc1c2ccc(C(=O)NCc3ccc(OC(F)(F)F)cc3)cc2nn1CC`, the activity, negative = inhibition is -2.81% [at 2.29 µM] (inactive).
Consider `O=C(Nc1ncc(Cc2cc(Cl)ccc2Cl)s1)c1ccc([N+](=O)[O-])cc1`, for which the AC50 is 6.31 µM (active).
Still for that read-out and setting: as for `Cn1c(-c2sccc2OCc2ccccc2)n[nH]c1=S`, the entry is “inactive”.
